PAX8 reporter – inhibitors of PAX8 transcriptional activity in RMG-I cells; RMG-I TPO-luciferase reporter, SteadyGlo, 24 h; inhibition, % at 12.6 µM; 360,000 compounds, 1.2% hits; AID 652154;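 active means mean replicate inhibition at least 60% with every replicate also reaching 60%; inconclusive means only one of the two criteria is met; inactive means mean below 60% and not all replicates reaching 60%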;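 further: luciferase light reporting Pax8 driven TPO promoter activity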
PGC1a acetyl inh – modulators of PGC1a acetylation; U2OS PGC1a acetylation, AlphaScreen anti-acetyl-lysine; with virally co-expressed GCN5 acetyltransferase; inhibition, % at 15.6 µM; 350,000 compounds, 0.17% hits; AID 651687;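 active means every replicate shows inhibition of at least 40%; inconclusive means mean inhibition at least 40% but some replicate below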
INS-1E GSIS act – primary screen for activators of insulin secretion dependent on glucose, INS-1E cells, GLuc reporter luminescence; INS-1E GLuc reporter insulin secretion, 2-3 h; activation, % at 16.6 µM; 370,000 compounds, 0.61% hits;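 active means lowest replicate activation of at least 40%, so every replicate reaches that level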
EWS-Fli inh – blocks EWS/Fli oncoprotein-driven transcription. 350,000 compounds, 0.67% hits. inhibition, % at 12.6 µM. A673 NR0B1-luciferase reporter, viability-normalised. AID 651661;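 active means mean inhibition of at least 50% after viability correction, with every replicate also passing that limit; inconclusive means mean reaches 50% but only one of two replicates passes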;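 further: firefly luciferase signal divided by Alamar Blue viability fluorescence both relative to DMSO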
Env fusion inh – inhibitors of HIV Env-mediated cell fusion. HeLa-JRFL Env/CEM21 cell fusion, luciferase. inhibition, % at 12.3 µM. 360,000 compounds, 1.1% hits. AID 651610;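 active means mean replicate inhibition score of at least 50 and every replicate individually at or above 50; inconclusive means only one of the two criteria met; inactive means mean below 50 and not all replicates reaching 50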
F508del corr – CFTR F508del correction in bronchial cells | activity (quench increase), % at 7.58 µM | 350,000 compounds, 0.36% hits | CFBE cells, YFP halide quenching; stimulated with forskolin plus potentiator P3; % fluorescence drop versus neutral controls;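 active means mean added fluorescence quench of at least 8% versus neutral control, with both replicates also reaching 8%; inconclusive means only one of the mean or replicate conditions met; inactive means mean below 8% and not both replicates reaching 8%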;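 further: cells transiently co-express mutant CFTR-F508del with the halide-sensitive YFP; corrector assay measuring rescue of mutant channel to the surface after 24 h compound exposure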
DNA binder FP – DNA binding small molecules; shares compounds with EWS-Fli inh; salmon sperm DNA acridine orange fluorescence polarization; AC35, µM (highest dose often 68 µM); 640 compounds, 2% hits;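 active means fitted curve reaches a 35% signal fall AC35 below twice the sample's top valid tested dose, actives reach about 48 µM in these data; inactive means the rest, including activity in the rising direction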;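 further: lower polarization ratio signals compound binding to DNA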
Numbers stand for hits; n = inactive; u = inconclusive; x = no result given. Rows were chosen to be rich in hits. Some 2.7% of all compounds tested hit in one or more screens of this group.

SMILES	PAX8 reporter	PGC1a acetyl inh	INS-1E GSIS act	EWS-Fli inh	Env fusion inh	F508del corr	others
N#Cc1cccc(-c2ccc([C@H]3[C@@H](CO)N4CCCCN(C(=O)Cc5ccncc5)C[C@@H]34)cc2)c1	n	n	n	x	x	n
Cc1cccc(C)c1-n1nnnc1C(c1ccccc1OC(F)(F)F)N1CCC(n2c(=O)[nH]c3ccccc32)CC1 (centres undefined)	n	n	n	n	n	n
O=C1NC(=O)N(Cc2ccc(F)cc2)C(=O)/C1=C\C=C\c1ccco1	n	n	n	55	n	n	DNA binder FP=n
COC(=O)[C@@H]1[C@@H](CO)[C@@H]2Cn3c(ccc(C4=CCCC4)c3=O)[C@H]1N2CC1CCCC1	x	x	n	n	x	n
O=[N+]([O-])c1cc(Cl)c(O)c(-[n+]2c(-c3ccccc3)cc(-c3ccccc3)cc2-c2ccccc2)c1	n	x	n	n	n	n
Cc1ccccc1-n1c(/C=C/c2ccccn2)nc2ccccc2c1=O	n	n	n	n	n	n
CN1[C@@H]2CN(CC(F)(F)F)C[C@H]1C2c1ccc(Br)cc1 (some centres undefined)	x	x	n	x	x	x
C[C@@H]1CN([C@@H](C)CO)C(=O)c2c(c3ccccc3n2C)-c2ccccc2CO[C@@H]1CN(C)C(=O)Oc1ccccc1	n	n	n	x	x	n
CC12CCC3C(CCC4(O)CC(O)CCC34C=NO)C1(O)CCC2C1=COC(=O)C1 (centres undefined)	109	n	x	74	105	n	DNA binder FP=n
COc1ccc(-n2nnnc2C(c2ccnc3ccccc23)N2CCC(n3c(=O)[nH]c4ccccc43)CC2)cc1 (centres undefined)	n	n	n	n	n	n
C[C@]12CC[C@H]3[C@@H](CC[C@]4(O)C[C@@H](O)CC[C@]34C=O)[C@@]1(O)CC[C@@H]2C1=CC(=O)OC1	111	96	n	79	n	n	DNA binder FP=n
Cc1cccc(-n2c(O)c(/C=C3/C(c4ccccc4)=Nc4ccccc43)c(=O)[nH]c2=O)c1	n	x	n	n	92	12
COC(=O)[C@@H]1[C@@H](CO)[C@@H]2Cn3c(ccc(-c4ccc(F)cc4)c3=O)[C@H]1N2Cc1cccnc1	x	x	n	n	n	x
CCc1ccc(N2C(=O)NC(=O)/C(=C\C=C\c3ccco3)C2=O)cc1	n	n	n	71	n	n
N=C1c2ccccc2CN1c1ccc(F)c([N+](=O)[O-])c1	n	n	67	n	n	n
O=C1NC(=O)N(c2ccccc2)C(=O)/C1=C\C=C\c1ccccc1	n	n	x	58	n	n	DNA binder FP=n
O=c1[nH]c2ccccc2n1C1CCN(Cc2ccc(-c3[nH]c4cc5ncnc5cc4nc3-c3ccccc3)cc2)CC1	72	x	n	n	n	n
O=C1NC2C(=CC(O)C(O)C2O)c2cc3c(cc21)OCO3 (centres undefined)	123	85	n	56	100	n	DNA binder FP=n
Cc1nc2cc(-c3ccc(Cl)cc3)nn2c(C)c1CCC(=O)N1CCC2(CC1)OCCO2	n	n	x	x	79	x
CN1C2CCC1/C(=C/c1ccccn1)C(=O)/C2=C\c1ccccn1	107	78	n	80	60	n	DNA binder FP=n
O=c1[nH]c2ccccc2n1C1CCN(C(c2ccccc2OC(F)(F)F)c2nnnn2-c2ccc3c(c2)OCCO3)CC1 (centres undefined)	94	n	n	n	n	n
CC(=O)N1[C@@H]2Cn3c(ccc(-c4cccc(C(=O)N(C)C)c4)c3=O)[C@H]1[C@@H](C(=O)O)[C@@H]2CO	x	x	n	x	x	x
O=C(CCn1nc(-c2ccc(Cl)cc2)ccc1=O)N1CCC2(CC1)OCCO2	n	n	n	n	n	n
Cc1cc(C)cc(N2C(=O)NC(=O)/C(=C\C=C\c3ccco3)C2=O)c1	66	n	n	61	x	u	DNA binder FP=n
CC=Cc1ccc2n(c1=O)C[C@@H]1[C@@H](CO)[C@H](C(=O)OC)[C@H]2N1CC1CCCCC1 (mixture of isomers)	n	x	n	n	x	n
SMILES	PAX8 reporter	PGC1a acetyl inh	INS-1E GSIS act	EWS-Fli inh	Env fusion inh	F508del corr	others
CCCNC(=O)[C@@H]1[C@@H](CO)[C@@H]2Cn3c(cccc3=O)[C@@H]2N1CC	x	n	n	n	x	n
COc1ccc(C[C@H]2NC[C@H](O)[C@H]2OC(C)=O)cc1	103	90	x	66	n	n
COc1cccc(C(c2nnnn2-c2ccc3c(c2)OCCO3)N2CCC(n3c(=O)[nH]c4ccccc43)CC2)c1OC (centres undefined)	93	n	n	n	n	n
CN(C)C(=O)[C@@H]1[C@@H](CO)[C@@H]2Cn3c(cccc3=O)[C@H]1N2CC1CC1	x	x	n	n	x	n
O=[N+]([O-])c1ccc(C[n+]2c(-c3ccccc3)cc(-c3ccccc3)cc2-c2ccccc2)cc1	79	x	n	n	n	n
N#Cc1cccc(-c2ccc([C@H]3[C@@H](CO)N4CCCCN(C(=O)Cc5ccccc5)C[C@@H]34)cc2)c1	n	n	n	n	x	n
COc1ccc(-n2nnnc2C(c2cccc(OC)c2OC)N2CCC(n3c(=O)[nH]c4ccccc43)CC2)cc1 (centres undefined)	n	n	n	n	n	n
CCOP(=O)(C#Cc1ccccc1)C(O)c1ccc(Br)cc1 (centres undefined)	n	x	n	n	n	10
C[C@]12CCC3C(CCC4=CC(O)CC[C@@]43/C=N/O)C1(O)CCC2C1=CC(=O)OC1 (some centres undefined)	109	x	n	69	93	n	DNA binder FP=n
CN(C)CC#Cc1ccc([C@@H]2[C@@H](CO)N3CCCCN(C(=O)Cc4ccccn4)C[C@H]23)cc1	n	n	n	n	x	n
Cc1cc2c(C(C)C)c(O)c(O)c(C=O)c2c(O)c1-c1c(C)cc2c(C(C)C)c(O)c(O)c(C=O)c2c1O	104	n	x	58	61	n	DNA binder FP=n
CCCN1[C@@H]2Cn3c(cccc3=O)[C@H]1[C@@H](C(=O)N(C)C)[C@@H]2CO	x	x	n	n	n	x
CCC(=O)N1[C@@H]2Cn3c(ccc(C4=CCCC4)c3=O)[C@H]1[C@@H](C(=O)OC)[C@@H]2CO	n	x	n	n	x	n
CCCCCCCCCCCCCCCC[N+](C)(C)C	93	n	x	57	n	n
Cc1ccccc1-n1c(O)c(/C=C2/C(c3ccccc3)=Nc3ccccc32)c(=O)[nH]c1=O	n	x	n	n	n	x
CC=Cc1ccc2n(c1=O)C[C@H]1[C@H](CO)[C@@H](C(=O)O)[C@@H]2N1S(=O)(=O)c1ccccc1C (mixture of isomers)	n	x	n	n	x	n
N=C1c2ccccc2CN1c1cccc([N+](=O)[O-])c1	n	x	n	n	n	n
